Compound activity deposited in PubChem BioAssay by National Center for Advancing Translational Sciences (NCATS).
Most compounds without a hit are left out; they make up all but 20% or so of the library.
CHX counter: Cycloheximide Counterscreen for Small Molecule Inhibitors of Shiga Toxin; cell reporter, cycloheximide protein synthesis inhibition counterscreen; max response, %; hit rate 12% among 300,000; AID 2314, 2010; in the data active = max response mostly above about 13%, no sharp cut-off; inactive = mostly below about 14%; also: read at 38.3 µM for the half of the compounds with a filed dose; 0% is about no effect
Pf growth 96h: Primary qHTS for delayed death inhibitors of the malarial parasite plastid, 96 hour incubation | AID 504834, 2011 | Potency, µM (series often up to 28.7 µM), for inactives: top-dose activity change, negative = inhibition, most hits filed as inhibitors | hit rate 6.9% among 320,000 | P. falciparum luciferase reporter growth, 96 h; also: potency is read from the fitted curve at half-maximal effect; % is scaled to controls: 0 for no effect and ±100 for the full control effect
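Delayed-death screen, second-generation endpoint: infected erythrocytes, 2% hematocrit, 0.05% parasitemia final; 96 hours at 37 C, 5% CO2; luciferase detection reagent; luminescence decrease equals reduced growth.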
Pf growth 48h: Primary qHTS for delayed death inhibitors of the malarial parasite plastid, 48 hour incubation. P. falciparum luciferase growth in erythrocytes, 48 h. Potency, µM (top dose mostly 28.7 µM), for inactives: at the highest dose activity change, negative = inhibition, most hits filed as inhibitors. hit rate 5.9% among 310,000. AID 504832, 2011; also: potency is read from the fitted curve at half-maximal effect; % is scaled to controls: 0 for no effect and ±100 for the full control effect
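Luminescence readout; reporter = integrated firefly luciferase in P. falciparum. RBC culture at 2% hematocrit, 0.1% parasitemia final, 37 C/5% CO2; decreased signal taken as growth inhibition.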
Shiga toxin inh: A qHTS for Small Molecule Inhibitors of Shiga Toxin; Vero cells, Shiga toxin protein synthesis inhibition reporter; inhibition, % at 38.7 µM; hit rate 9.2% among 290,000; AID 2315, 2010; in the data active = inhibition mostly above about 28%, no sharp cut-off; inactive = mostly below about 43%; also: 0% is about no effect
HCMV antiviral: qHTS Assay for inhibitors of the human cytomegalovirus (HCMV) | HFF cells, HCMV-luciferase reporter, 72 h; hits give low values | hit rate 4.5% among 410,000 | activity change, negative = inhibition, % at 57.5 µM; in the data active = activity change below about -60%; inconclusive = no clear call, values can overlap the other calls; inactive = above about -39%; also: % is scaled to controls: 0 for no effect and ±100 for the full control effect
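Luciferase read-out from HCMV-luciferase-infected HFFs (MOI 1 PFU/cell) 72 h post infection at 37C; compounds added after 16 h cell attachment; activity normalized between buffer-only basal and Salinomycin (10uM) inhibitor controls.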
Starred values were filed as active, the others as inactive; i = inactive; ? = inconclusive; . = no result given; + = active, no number; [ ] = remark or other dose. Unless noted, calls follow the shape of the dose curve; as a rule, active = well fitted inhibition curve with a large enough effect; inconclusive = small, poorly fitted or top-dose-only effect, or another doubt; inactive = no such curve, though single readings can be large or run the other way.

SMILES | CHX counter | Pf growth 96h | Pf growth 48h | Shiga toxin inh | HCMV antiviral
COc1ccc(OC)c(NC(=O)Cn2cnc3ccc(S(=O)(=O)N4CCC(C)CC4)cc3c2=O)c1 | . | . | . | . | 6
C(=N\N1CCN(Cc2ccccc2)CC1)/c1ccccc1 | 39* | 15% | 28% | 69* | -34
OCC[C@@H]1C[C@H](O)[C@@H](O)[C@]2(OCc3cc(C(F)(F)F)ccc32)O1 | . | . | . | . | 1
COc1cc(OC)cc(C(=O)NC(=S)NCc2ccco2)c1 | -2 | 0% | 9% | -14 | 50
O=C(NC1CCC(=O)N(CCOc2ccccc2)CC1)OCc1ccccc1 (configuration not stated) | -2 | ? | 31% | -8 | -26
COc1ccc(CCNC(=O)Cn2nc(C)c3c(C)n(-c4ccc(C)cc4)nc3c2=O)c(OC)c1 | . | ? | ? | . | -91*
O=C(CSc1ccc2nnc(-c3ccc(F)cc3)n2n1)N1CCCc2ccccc21 | -4 | 0% | ? | -12 | -77*
Cc1ccc(SCCSc2nc(N)cc(=O)[nH]2)cc1 | 22* | 66% | 0% | 33 | -29
CCOc1ccc(N2C(=O)c3cccnc3C2=O)cc1 | 2 | 1.9µM* | 44% | -2 | -12
CC1=C(O)C(=O)C(c2c(C)cc(C)c(Br)c2C)=C(O)C1=O | . | . | . | . | 13
Cc1cccc(C#CC2=CC(=O)CC(C)(C)C2)c1 | . | . | . | . | -100*
COC(=O)c1cc(S(=O)(=O)Nc2cccc(-c3ccno3)c2)c[nH]1 | . | . | . | . | 27
O=C(COC(=O)c1cc[n+]([O-])cc1)Nc1cccc(Cl)c1Cl | 7 | 17% | 12µM* | 33 | -4
CC(C)(C)c1ccc(CC(=O)N2CCC2(C)C(=O)NS(=O)(=O)c2ccc(C#N)cc2)cc1 (configuration not stated) | . | . | . | . | 3
Cn1cccc1/C=N/NC(=O)c1cccc(OC(F)(F)C(F)F)c1 | 30* | 41% | 41% | 63* | -27
CCOc1ccccc1C1NC(=O)NC(C)=C1C(=O)OC1CCCC1C (configuration not stated) | -3 | ? | ? | -17 | -68*
Cc1cccc(NC(=S)N2CCN(C(=O)c3ccco3)CC2)c1 | 2 | ? | 5% | -26 | -19
COc1cc2c(cc1OC)C1O[C@](CCCCN3C(=O)c4ccccc4C3=O)(C2)OC2=C1C(=O)OC1(CCCCC1)C2 | -2 | ? | ? | i | .
CN(Cc1ccco1)C(=O)C1CCCN(c2ncnc3c2nc2n3CCCCC2)C1 (configuration not stated) | 1 | ? | -21% | -4 | -16
COc1ccc(OC)c(NC(=O)COCc2cc(-c3ccc(F)cc3)on2)c1 | . | . | . | . | -16
CCc1cccc2c1Sc1ccccc1CC2N1CCNCC1 (configuration not stated) | . | . | . | . | -98*
Cc1c(-c2nc3ccccc3[nH]2)cnn1C | . | 80% | 98% | . | -6
O=C(/C(=N/N=C/c1ccc(O)c(O)c1O)c1ccccc1)c1ccccc1 | 6 | ? | 10µM* | 12 | 14
O=C(CCCN1CCC(NC(=O)c2ccccc2)CC1)c1ccc(Cl)cc1 | -2 | 0% | ? | 7 | -12
Cn1c(SCC(=O)c2ccccc2)nnc1-c1cccs1 | 25* | 1% | -1% | 86* | -24
SMILES | CHX counter | Pf growth 96h | Pf growth 48h | Shiga toxin inh | HCMV antiviral
COc1ccc2c(c1)c(C(O)CN1CCC(Cc3ccccc3)CC1)c(C)n2C (configuration not stated) | 1 | 10µM* | 13µM* | -12 | -4
CCC(C)N(C(=O)COC(=O)CNC(=O)c1sc2ccccc2c1Cl)C1CCS(=O)(=O)C1 (configuration not stated) | 46* | -28% | -5% | 70 | -8
O=C1CCCC2=C1C(c1ccccc1)NC(=S)N2 (configuration not stated) | -1 | 1% | 13% | -7 | -103*
CCOC(=O)c1ccc(NC(=O)c2c(NC(=O)CCC(=O)O)sc3c2CCCCC3)cc1 | 17* | 118% | ? | 23 | -19
CCNC(=O)OCC(CC)NC(=O)OCC(C)C (configuration not stated) | -8 | . | 1% | -7 | 0
CCOc1cc(NC(=S)NCCCOC)c(OCC)cc1NC(=O)c1cccs1 | 1 | 29% | -1% | 2 | -16
CCN(CC)CCCNC(=O)C1CCN(c2ncnc3c2sc2cccc(F)c23)CC1 | -1 | 1.9µM* | ? | 3 | -20
COc1ccc2[nH]c(C(=O)NCc3ccccc3)cc2c1 | 8 | -21% | -26% | 34 | 2
CNc1nc(NN)nc(Nc2ccccc2)n1 | 11 | ? | -19% | . | -9
CC1CCC/C(=N\NS(=O)(=O)c2ccccc2)C1 (configuration not stated) | 1 | 56% | 38% | 7 | -25
Cc1ccc(CSC2=Nc3ccccc3C3=NC(CCC(=O)NC4CCCCC4)C(=O)N23)cc1 (configuration not stated) | . | . | . | . | 11
COc1cc(/C=N/Nc2ccc(C(F)(F)F)cn2)cc(OC)c1O | 7 | ? | ? | 22 | -35
O=C(NC(NC(=O)c1ccccc1)c1ccccc1)c1ccccc1 | -8 | ? | . | -8 | 4
C/C(=N\NC(=O)C1CCCC1)c1ccc(Cl)c(Cl)c1 | 2 | 251% | 1% | 41 | 24
O=C(CC(=O)N/N=C\c1c(Cl)cccc1Cl)NCc1ccccc1 | 1 | 1µM* | 6% | -18 | -17
C/C(=N/NC(=O)c1ccoc1C)c1cccc(NC(=O)C(F)(F)F)c1 | 59* | 58% | 71% | 104* | 13
CC(=O)O/N=C(\N)c1ccc(-c2csnn2)cc1 | 34* | 124% | 295% | 65* | 6
CCC(=O)N1CCc2cc(Br)cc(S(=O)(=O)CCC(=O)Nc3cccc(CC)c3)c21 | . | . | . | . | -4
COc1ccccc1-c1c(C)nn2c(-c3ccccc3)cc(C)nc12 | 8 | ? | ? | 17 | -68*
Cc1c(/C(O)=C2/C(=O)C(=O)N(Cc3cccnc3)C2c2ccccn2)cnn1-c1ccccc1 (configuration not stated) | 34* | ? | 116% | 64 | -76*
Cc1ccc(C(=O)NCC(=O)NC2CCC(C)CC2)s1 (configuration not stated) | . | -21% | -7% | . | 109
CCN(CC)c1nc(SCCOC(=O)Nc2ccccc2)nc(N(CC)CC)n1 | 16* | 10µM* | ? | 29 | 38
CCN(C(=O)Cn1c(SCC(=O)Nc2ccc(OC)cc2)nc2ccccc21)c1cccc(C)c1 | . | . | . | . | 3
NC(=O)N=Nc1c2[nH]c3ccccc3nc-2c2ccccc12 | 1 | ? | ? | 8 | -99*
